The record followed here is article PMC4336329 (PLoS ONE, 2015).

Screen size: about 310,000 compounds; about 14,000 (4.5%) showed an effect of 50% or more. The effect is printed as a negative number. This excerpt belongs to a sample that is enriched for strong results.
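Also: peak tail current of the secondary pulse compared with the same well before compound.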

The target in this experiment is human ether-à-go-go-related gene (hERG) potassium channel (human, UniProt Q12809). The experiment in a line: primary screen, population patch clamp on CHO cells stably expressing hERG; higher = less effect of the substance.
human ether-à-go-go-related gene (hERG) potassium channel, sequence (Q12809 whole entry, looked up): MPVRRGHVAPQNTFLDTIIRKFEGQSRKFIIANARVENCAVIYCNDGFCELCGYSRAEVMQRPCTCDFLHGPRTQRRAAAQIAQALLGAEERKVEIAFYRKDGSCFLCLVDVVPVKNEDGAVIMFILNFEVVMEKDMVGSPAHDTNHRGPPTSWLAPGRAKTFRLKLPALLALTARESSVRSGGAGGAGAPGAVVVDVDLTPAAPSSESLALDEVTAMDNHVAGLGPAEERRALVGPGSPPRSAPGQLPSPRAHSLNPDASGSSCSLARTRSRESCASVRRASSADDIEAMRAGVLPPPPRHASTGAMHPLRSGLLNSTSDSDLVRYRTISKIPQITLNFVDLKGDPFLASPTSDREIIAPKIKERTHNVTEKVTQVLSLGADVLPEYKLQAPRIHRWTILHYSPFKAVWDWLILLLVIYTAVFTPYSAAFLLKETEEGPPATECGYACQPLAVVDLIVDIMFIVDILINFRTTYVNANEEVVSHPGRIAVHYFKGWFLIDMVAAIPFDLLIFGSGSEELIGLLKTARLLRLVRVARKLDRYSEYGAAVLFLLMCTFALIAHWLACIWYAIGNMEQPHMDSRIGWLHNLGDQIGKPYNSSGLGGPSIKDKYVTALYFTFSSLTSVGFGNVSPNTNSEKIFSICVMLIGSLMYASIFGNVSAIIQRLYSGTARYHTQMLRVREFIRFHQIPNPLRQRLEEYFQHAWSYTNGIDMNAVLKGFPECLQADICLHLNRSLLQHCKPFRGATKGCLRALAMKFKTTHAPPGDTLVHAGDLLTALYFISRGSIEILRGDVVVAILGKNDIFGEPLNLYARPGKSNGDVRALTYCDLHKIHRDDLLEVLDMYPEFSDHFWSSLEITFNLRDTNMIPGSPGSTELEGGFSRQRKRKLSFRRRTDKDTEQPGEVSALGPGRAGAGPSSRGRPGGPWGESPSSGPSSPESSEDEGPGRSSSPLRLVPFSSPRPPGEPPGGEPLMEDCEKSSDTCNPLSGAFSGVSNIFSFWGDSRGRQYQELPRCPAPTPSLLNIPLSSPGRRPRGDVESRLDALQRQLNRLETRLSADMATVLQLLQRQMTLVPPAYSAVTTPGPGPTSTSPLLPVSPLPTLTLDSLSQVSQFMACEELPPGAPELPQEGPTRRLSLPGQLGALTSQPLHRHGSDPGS
Consider `CCOC(=O)c1c(CSc2ccccc2)oc2cc(Br)c(O)c(CN(C)C)c12.Cl`, for which the “hERG current change (%, negative = inhibition) at 10uM” value was 8.53%.
Next, `CCCCN(C)Cc1c(C)[nH]c2c(Cl)cccc2c1=O`: -38.7%.
The same measure for `CC(=O)N1CCN(Cc2nc3cc(NC(=O)c4ccc(Cl)cc4)ccc3n2C)CC1`: -65.8%; for `Cc1ccc2nc3nc(NCC4CCCO4)c(C(=O)NC4CCCC4)cc3c(=O)n2c1` (stereo not drawn): -75.6%.
For `COCc1c(C(=O)Nc2ccc3nc(N4CCOCC4)sc3c2)oc2ccccc12`, the “hERG current change (%, negative = inhibition) at 10uM” value was -31.2%.
In the case of `CC(=O)Nc1ccc(C(=O)OCCC(C)C)cc1`, the “hERG current change (%, negative = inhibition) at 10uM” value is recorded as -17.4%.
Next, `COc1ccc(C(CNC(=O)c2cccc(N(C)C)c2)N2CCCC2)cc1` (stereo not drawn): -28.3%.
For the molecule `COc1ccc(C(=O)C[n+]2cccc(C)c2)cc1.[Br-]`, the “hERG current change (%, negative = inhibition) at 10uM” value is recorded as 13%.
The same measure for `COc1ccc(OCC(=O)N/N=C2\CCc3ccccc32)cc1`: -23.9%; for `CCn1c(SCC(=O)Nc2ccc(NC(=O)c3ccco3)cc2)nnc1-c1cccs1`: 11.9%.
In the case of `CCC1=Nc2cc(C(=O)NCCN3CCOCC3)ccc2Sc2ccc(C)cc21`, the “hERG current change (%, negative = inhibition) at 10uM” value is given as -82.3%.
The same measure for `CCOc1ccc(C(=O)NCC(=O)NC(C)c2ccc(-n3ccnc3)cc2)cc1OCC` (stereo not drawn): -77.4%; for `COc1cc(C(C)=O)ccc1OCC(O)CN1CCN(c2ccc(C)cc2C)CC1` (stereo not drawn): -58.3%; for `CN1CCCC(OC(=O)COc2ccc(Br)cc2)C1.Cl` (stereo not drawn): -12.8%.
The same measure for `COc1ccc(NC(=O)C(=O)NCC(c2ccco2)N2CCc3ccccc3C2)cc1` (stereo not drawn): -23.5%.
The same measure for `CSc1ncc(Cl)c(C(=O)Nc2cc(C)ccc2C)n1`: 16.1%.
As for `Cc1ccccc1C(=O)NC1CCN(Cc2ccccc2)CC1`, the “hERG current change (%, negative = inhibition) at 10uM” value is given as -29.1%.
On to `CCCc1nc(SCC(N)=O)[nH]c(=O)c1CC`, for which the “hERG current change (%, negative = inhibition) at 10uM” value is given as 7.34%.
The same measure for `O=C(CN1CCCCC1)NN(Cc1ccccc1)c1ccccc1.O=C(O)C(=O)O`: -73.3%.
As to `CCOC(=O)c1sc(=S)n(-c2cccc(OC)c2)c1N`, the “hERG current change (%, negative = inhibition) at 10uM” value came to -7.09%.
Next, `O=C(NC1(c2ccccc2)CC1)C1CCC(=O)N(Cc2ccc(Cl)cc2)C1` (stereo not drawn): -24.1%; `S=C(NCc1ccco1)Nc1ccc(Cl)cc1Cl`: 8.1%.
Consider `Cc1cccc(C(=O)NCC(=O)NC(C)c2ccc(-n3ccnc3)cc2)c1` (stereo not drawn), for which the “hERG current change (%, negative = inhibition) at 10uM” value is on record as -68.5%.
For the molecule `COC(=O)CN1C(=O)Nc2ccc(C)cc2C1c1ccccc1` (stereo not drawn), the “hERG current change (%, negative = inhibition) at 10uM” value was 14.3%.
With `COCc1c(C(=O)N2CCN(Cc3ccc(C#N)cc3)CC2)oc2ccccc12`, the “hERG current change (%, negative = inhibition) at 10uM” value is on record as -70.2%.
The same measure for `CC(=O)c1cccc(NC(=O)c2ccc3ccccc3c2)c1`: 6.07%.
The same measure for `CCSc1ncnc2c1sc1nc3c(cc12)COC(C)(C)C3`: -2.04%; for `CSc1ncc(CN2CCc3c([nH]c4ccccc34)C2c2cccc(O)c2)cn1` (stereo not drawn): -22.9%.
With `C=Cn1cc[n+](CC(=O)c2ccc(-c3ccccc3)cc2)c1.[Br-]`, the “hERG current change (%, negative = inhibition) at 10uM” value is listed as 7.91%.
For the molecule `COc1cc(-c2noc(C)n2)cc(OC)c1OC`, the “hERG current change (%, negative = inhibition) at 10uM” value turned out to be 13.4%.
As to `Nc1c(C(=O)Nc2ccc(Cl)c(C(=O)O)c2)sc2nc3c(cc12)CCCC3`, the “hERG current change (%, negative = inhibition) at 10uM” value is given as -3.17%.
Next, `O=C1CC2(CCN(C(=O)c3ccccc3F)CC2)Oc2ccccc21`: -73.2%; `O=C(c1cccc(Br)c1)N1CCCC1`: 0.701%.
With `COc1ccc(NC(=O)CCN2C(=O)c3cccc([N+](=O)[O-])c3C2=O)cc1`, the “hERG current change (%, negative = inhibition) at 10uM” value is given as -5.08%.
Take `CCOC(=O)c1cccc(NC(=O)c2ccc(F)cc2F)c1`: the “hERG current change (%, negative = inhibition) at 10uM” value stood at -16.1%.
For the molecule `COc1ccc(/C=C/C(=O)Nc2ccc(NC(C)=O)cc2)cc1S(=O)(=O)N1CCOCC1`, the “hERG current change (%, negative = inhibition) at 10uM” value is reported as 1.65%.
Next, `Nc1c(C(=O)NC2CCCC2)c2nc3ccccc3nc2n1N`: 25.1%.
Next, `CN1CCN(Cc2cc(=O)oc3ccc(Cl)cc23)CC1`: -16.7%; `CC1(C)CC(=O)C(Sc2ccccc2[N+](=O)[O-])=C(O)C1`: 4.99%; `N#Cc1ccc(-c2ccccc2)nc1Sc1ccc(F)cc1`: 13.2%.
The same measure for `O=C(Nc1ccccc1C(=O)N1CCCCC1)c1cc(F)c(F)cc1Cl`: 1.47%; for `Cc1ccc(N2C(=O)C3C4CC(=O)C(c5ccccc54)C3C2=O)cc1C` (stereo not drawn): -12.3%; for `O=C(Nc1ccnn1C1CCN(C2CCCC2)CC1)c1ccccc1`: 1.61%.
With `COc1ccc(-n2c(C)c3c(OC)cccc(=O)c3c2C)cc1`, the “hERG current change (%, negative = inhibition) at 10uM” value is reported as -60.2%.
As for `Cc1ccc(CNC(=O)COC(=O)Cn2nc(C)c([N+](=O)[O-])c2C)cc1`, the “hERG current change (%, negative = inhibition) at 10uM” value is listed as -16.3%.
In the case of `Cc1cc(N2CCN(C(c3ccccc3)c3ccccc3)CC2)n2ncnc2n1`, the “hERG current change (%, negative = inhibition) at 10uM” value is recorded as -5.7%.
The same measure for `COc1cc(OC)c(C(=O)Nc2cc(Cl)ccc2-n2cncn2)cc1OC`: -55%; for `Cc1ccc(C(=O)OCc2nnc(-c3ccccc3)o2)cc1S(=O)(=O)N1CCOCC1`: -26.7%; for `CCCCNC(=O)CSc1nc2cc3c(cc2c(=O)n1CCCC(=O)NCCc1ccc(OC)c(OC)c1)OCO3`: 1.71%.
The same measure for `CCN1CCN(c2ccc(S(=O)(=O)N3CCCCC3)cc2NC(=O)COc2cc(C)ccc2Cl)CC1`: -14.1%; for `CSCCC(C)N1CCC(Oc2ccc(C(=O)N3CCCC3)cc2)CC1` (stereo not drawn): -31.3%.
With `C=CCn1c(CCNC(=O)c2cccs2)nnc1SCC(=O)Nc1cccc(F)c1`, the “hERG current change (%, negative = inhibition) at 10uM” value was found to be -34.6%.
Next, `COc1ccc(-c2cc(C(F)(F)F)nc(SCC(=O)NCCCN3CCOCC3)n2)cc1`: -14%; `COC(=O)c1ccc(C(=S)N2CCCCC2)cc1`: 8.89%; `COc1ccc(C(C)=O)cc1COC(=O)c1cc(C)nc2ccccc12`: 13.6%.
For the molecule `COc1c(C)cc(C(=O)C2CCCN(Cc3cnc(N4CCOCC4)s3)C2)cc1C` (stereo not drawn), the “hERG current change (%, negative = inhibition) at 10uM” value was -8.64%.
As to `CCOc1ccc(CCNC(=O)CSCC(=O)Nc2cccc(C)c2)cc1OCC`, the “hERG current change (%, negative = inhibition) at 10uM” value is -8.35%.
The same measure for `CN(CC1CCCN(CCc2ccc(Cl)cc2)C1)C(=O)c1ccoc1` (stereo not drawn): -85.7%; for `CCOc1cccc(CN2CCC(n3nccc3NC(=O)c3ccc4c(c3)OCO4)CC2)c1`: -43.2%; for `Cc1ccc(C(=O)NCC(c2ccco2)N2CCc3ccccc3C2)cc1C` (stereo not drawn): -5.02%.
Take `Cc1cc(C)nc(NC2=NCC(=O)N2c2ccccc2Br)n1`: the “hERG current change (%, negative = inhibition) at 10uM” value was 8.96%.
On to `COc1ccc(N2CCN(CC(O)COc3ccc([N+](=O)[O-])cc3)CC2)cc1.Cl` (stereo not drawn), for which the “hERG current change (%, negative = inhibition) at 10uM” value is given as -62.5%.
The same measure for `Cc1nnc(NC(=O)c2cc(-c3ccco3)nc3ccccc23)s1`: 2.18%; for `COc1ccc(N2C(=O)CC(N3CCN(c4ccccc4)CC3)C2=O)cc1` (stereo not drawn): 8.93%.
On to `Cl.O=C(Nc1ccccc1)OCC(CN1CCCCC1)OC(=O)Nc1ccccc1` (stereo not drawn), for which the “hERG current change (%, negative = inhibition) at 10uM” value is on record as -60.1%.
As to `CCCCCn1c(SCC(=O)OCC)nc2cc(C(=O)N3CCC(C(N)=O)CC3)ccc2c1=O`, the “hERG current change (%, negative = inhibition) at 10uM” value is -58.4%.
Take `COCCCN=Cc1c(C)[nH]n(-c2ccc(Br)c(C)c2)c1=O`: the “hERG current change (%, negative = inhibition) at 10uM” value is -9.32%.
The same measure for `CCn1nc(C)c(NC(=O)c2ccc(Cl)cc2)c1C`: 5.72%; for `O=C(CCC1N=C2c3ccccc3N=C(SCc3ccccc3Cl)N2C1=O)NCc1ccco1` (stereo not drawn): -32.4%.
Take `CCOC(=O)C1=C(CN2CCN(C(=O)c3ccco3)CC2)NC(=O)NC1c1ccc(Cl)cc1` (stereo not drawn): the “hERG current change (%, negative = inhibition) at 10uM” value was -35%.
With `O=C(O)CCSc1nnnn1-c1ccccc1`, the “hERG current change (%, negative = inhibition) at 10uM” value was -1.42%.
The same measure for `O=S(=O)(NCC(c1cccnc1)N1CCN(c2ccc(F)cc2)CC1)c1ccccc1` (stereo not drawn): -53.2%; for `CC(C)(C)c1ccc(C(=O)c2c[nH]c(C(=O)NCCCn3ccnc3)c2)cc1`: -71.3%.
Turning to `CCOC(=O)c1sc(NC(=O)CSc2nc(C)cc(C)c2C#N)c(C#N)c1C`, the “hERG current change (%, negative = inhibition) at 10uM” value was determined as 8.19%.
The same measure for `CC1CCCN(C(=O)c2ccc(OC3CCN(CCc4ccccc4)CC3)cc2)C1` (stereo not drawn): -58.1%; for `COCCNc1c2c(nc3ccccc13)CCC2.Cl`: -58.5%; for `Cc1ccc(CN2CCN(C3CCCC3)C(CCO)C2)s1` (stereo not drawn): -22.4%.
Next, `Cc1ccc(Nc2cnn(C34CC5CC(CC(CC(=O)O)(C5)C3)C4)c(=O)c2Cl)cc1`: 12%; `Cc1cc(C)cc(N(CCC#N)C(=O)COC(=O)CN2C(=O)NC(C)(C)C2=O)c1`: 19.6%; `Cc1c(O)ccc2c(CN3CCN(CCO)CC3)cc(=O)oc12`: 3.5%.
As to `Cc1ccc(S(=O)(=O)NC2OC(=O)C(Cl)=C2Cl)cc1` (stereo not drawn), the “hERG current change (%, negative = inhibition) at 10uM” value is reported as -3.55%.
The same measure for `COc1ccc(NC(=S)NCCCN2CCCC2)cc1`: 5.95%.
Turning to `Cc1cc(C)nc(NS(=O)(=O)c2ccc(NC(=O)COc3ccccc3F)cc2)n1`, the “hERG current change (%, negative = inhibition) at 10uM” value came out at 4.9%.
Next, `O=C(C1=C[C@@H](C2CCCCC2)C[C@@H](OCc2ccc(CO)cc2)O1)N1CCOCC1`: -23.9%; `COc1ccc(C(=O)NCCc2c[nH]c3ccccc23)cc1S(=O)(=O)N1CCOCC1`: -9.63%.
The same measure for `CN1C(=O)NC(c2ccc(O)cc2)C2=C1CN(c1cccc3ccccc13)C2=O` (stereo not drawn): -11.8%; for `O=C(CNC(=S)N(CCCN1CCOCC1)Cc1cccs1)NCCCN1CCOCC1`: 15.1%.
